High-throughput results deposited in PubChem BioAssay by National Center for Advancing Translational Sciences (NCATS).
TSHR ag: qHTS Assay for Agonists of the Thyroid Stimulating Hormone Receptor. Potency, µM (top dose mostly 57.1 µM), inactives show at the highest dose activation, actives largely listed as activators. AID 926, 2007. HEK293-CNG-TSHR cells (CNG channel as cAMP sensor), membrane potential dye, cAMP. hit rate 0.48% among 73,000; active = well fitted activation curve with a large enough effect in the main read-out, with a control signal flat, not every such curve was filed as active; inconclusive = small, poorly fitted or top-dose-only effect, or a change in a side signal; inactive = no such curve, though single readings can be large or run the other way; % of control where 0% means no effect;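 note: the control signal comes from parental cells without the receptor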
Target sequence (P16473 whole entry, looked up): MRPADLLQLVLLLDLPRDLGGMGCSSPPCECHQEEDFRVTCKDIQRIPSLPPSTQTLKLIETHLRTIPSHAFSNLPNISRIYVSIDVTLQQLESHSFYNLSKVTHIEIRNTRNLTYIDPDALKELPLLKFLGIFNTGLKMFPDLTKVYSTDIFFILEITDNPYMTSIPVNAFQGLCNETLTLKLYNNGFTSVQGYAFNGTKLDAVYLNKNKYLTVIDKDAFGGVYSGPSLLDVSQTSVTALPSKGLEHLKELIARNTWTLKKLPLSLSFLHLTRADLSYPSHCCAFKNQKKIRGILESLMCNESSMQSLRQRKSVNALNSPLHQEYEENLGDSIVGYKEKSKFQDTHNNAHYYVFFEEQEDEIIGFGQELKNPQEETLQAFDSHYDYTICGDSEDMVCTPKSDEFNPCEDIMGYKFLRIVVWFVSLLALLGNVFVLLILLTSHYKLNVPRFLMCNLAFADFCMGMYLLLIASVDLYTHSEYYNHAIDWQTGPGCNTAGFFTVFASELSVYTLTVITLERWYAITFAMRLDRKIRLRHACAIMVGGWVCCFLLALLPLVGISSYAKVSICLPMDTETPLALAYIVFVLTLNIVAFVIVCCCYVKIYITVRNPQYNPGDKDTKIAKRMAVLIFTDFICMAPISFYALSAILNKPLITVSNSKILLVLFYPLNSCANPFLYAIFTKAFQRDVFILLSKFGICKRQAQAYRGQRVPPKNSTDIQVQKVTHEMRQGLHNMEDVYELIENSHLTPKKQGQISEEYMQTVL
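cAMP rise detected as CNG-channel membrane depolarization by fluorescent dye (emission 590 nm), 30 min after compound, following 60 min dye loading containing 100 uM RO 20-1724 at room temperature. Cells: TSHR/CNG HEK 293, with parental CNG HEK 293 as control.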
HEK293 cAMP ctrl: qHTS Assay for Agonists of the Thyroid Stimulating Hormone Receptor: Activators of Intracellular cAMP Concentrations in Parental HEK 293 | hit rate 2.5% among 73,000 | Potency, µM (doses to about 57.1 µM), inactives show at the top dose activation, actives largely listed as activators | parental HEK293 CNG cAMP sensor, membrane potential fluorescence; active = well fitted activation curve with a large enough effect; inconclusive = small, poorly fitted or top-dose-only effect; inactive = no such curve, though single readings can be large or run the other way; note: % of control where 0% means no effect; nearly all actives have a fitted effect of over 55% in size
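Parental HEK 293 cells stably expressing a modified CNG channel (no TSHR) report cAMP rise as membrane depolarization. Membrane potential dye with 100 uM RO 20-1724 was loaded for 60 min at room temperature, then compound added for 30 min; fluorescence read at 590 nm.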
An asterisk follows results filed as active; ? = inconclusive; / = not tested or not shown; [ ] = dose if it differs, or a comment. The list is not random: actives were taken first. Their share in the collection is about 2.9%. Potency is the fitted concentration of half-maximal effect.

SMILES	TSHR ag	HEK293 cAMP ctrl
Cc1ccc(S(=O)(=O)N2CCC(C(=O)O)(c3ccccc3)CC2)cc1	12%[11.4 µM]	-8%[11.4 µM]
CCc1cc2c(nc1CC)CCN(CC/C(C)=N/OC[C@@H](O)COCc1ccco1)C2	1%[11.4 µM]	12%[11.4 µM]
COc1ccc(-c2nnc3sc(CN4C(=O)c5ccccc5C4=O)nn23)cc1	16µM*	12%
C#CCCCO/N=C1/C[C@@H](O)[C@@H](O)[C@@H]2[C@@H]3C(=O)N(c4cccc(Oc5ccccc5)c4)C(=O)[C@H]3CC[C@@H]12	-5%[11.4 µM]	-5%[11.4 µM]
C/C(CC/C(C)=N/O)=N/O	-2%[11.4 µM]	6%[11.4 µM]
CO/N=C(\C)CCN1CCCCc2nc(C)c(C)cc21	1%[11.4 µM]	1%[11.4 µM]
Cc1ccc(C(=O)N2c3ccc(F)cc3CCC2C)o1 (stereo unspecified)	2%	17%
COc1cccc(-c2nc(NC3CCNCC3)c3ccccc3n2)c1	?	-33%
O=C(c1ccco1)N1CCN(C(c2ccccn2)c2nnnn2C2CCCC2)CC1 (stereo unspecified)	1%	28%
COc1cc(/C=N/NC(=O)c2cc(-c3ccccc3)n[nH]2)cc(OC)c1OC	-3%	7%
COc1cc(OC)c(NC2c3ccccc3C(=O)N2c2cc(C)ccn2)cc1Cl (stereo unspecified)	6%	4%
c1ccc(Nc2nc(-c3cccs3)cs2)nc1	-12%	-19%
Nc1ccc(Cl)cc1Cl	?	-29%
CC(C)[C@@H]1NC(=O)[C@H](CCCCN)NC(=O)[C@H](Cc2c[nH]c3ccccc23)NC(=O)[C@H](Cc2ccc(O)cc2)NC(=O)[C@H](C)N(C)C(=O)[C@H](Cc2ccccc2)NC1=O	3%	3%
COC(=O)[C@@]1(Cc2ccccc2)[C@H]2c3cc(C(=O)N4CCCC4)n(Cc4ccc(OC)c(OC)c4)c3C[C@H]2CN1C(=O)c1ccccc1	?	3.2µM*
CCOc1ccccc1OCc1nn2c(-c3ccc(C)cc3)nnc2s1	?	25µM*
CCC(C)(C)NC(=O)C(c1ccc(C)o1)N(Cc1cccs1)C(=O)Cn1nnc2ccccc21 (stereo unspecified)	?	16µM*
COc1ccc(N2CCN(C(=O)CSc3ccccc3)CC2)cc1	-6%[11.4 µM]	-1%[11.4 µM]
Cc1ccc(S(=O)(=O)N2CCN(C(=O)COc3ccc(-c4nnco4)cc3)CC2)cc1	-1%	6%
OCCCNCc1ccncc1	-1%[11.4 µM]	-1%[11.4 µM]
CC(C)c1nc2sc3c(SCC(=O)NCc4ccco4)ncnc3c2c2c1CCC2	13%	1%
CCN(C(=O)N(CC)c1ccccc1)c1ccccc1	?	16µM*
CC(C)(C)NC(=O)C(c1cccs1)N(CC1CCCO1)C(=O)Cn1nnc(-c2cccs2)n1 (stereo unspecified)	21%	19%
CCc1cc(=O)oc2cc(OCC(=O)OC)c(Cl)cc12	15%	-14%
CCOC(=O)C1=C(C)NC(=O)NC1c1ccc2c(c1)OCCO2 (stereo unspecified)	3%	-2%
SMILES	TSHR ag	HEK293 cAMP ctrl
COc1ccccc1N1CCN(C(=O)CSc2nc(C)c(Cc3ccccc3)c(=O)[nH]2)CC1	?	25µM*
Cc1ccc2cc(C#N)c(NCCNC(=O)C3CC3)nc2c1C	?	25µM*
Fc1ccc(Nc2ncncc2-c2ccccc2C(F)(F)F)cc1	23%	18%
CCOC(=O)C(NC(=O)c1ccc(OC)cc1)(OCC1(CC)COC1)C(F)(F)F (stereo unspecified)	7.9µM*	22%
CCC(C)(C(=O)NC1CCCC1)N(Cc1ccco1)C(=O)c1ccc2c(c1)OCO2 (stereo unspecified)	?	2.5µM*
CCCC[C@@H]1C[C@H]1C(NC(=O)c1ccco1)c1ccccc1C(F)(F)F (stereo partly specified)	?	32µM*
COc1ccc(-c2noc(Cc3ccc(Cl)cc3)n2)cc1OC	25µM*	29%
Nc1c(Cl)cc(Cl)cc1Cl	-2%	21%
Cc1cccc(CNc2ccnc(-c3ccc(N(C)C)cc3)n2)c1	17%	0%
Cc1cccc(OCCn2c(NC(=O)c3ccco3)nc3ccccc32)c1	?	32µM*
Cc1cccc([C@@H]2CN(C)CCc3c2cc(O)c(O)c3Cl)c1	?	25µM*
CCCC(c1cc(C(C)(C)C)c(O)cc1C)c1cc(C(C)(C)C)c(O)cc1C	4%[11.4 µM]	-1%[11.4 µM]
COc1cccc(C2=CC(c3ccc(OC)c(OC)c3OC)n3nnnc3N2)c1 (stereo unspecified)	/	3%
COc1ccc(Oc2ncc3nc(C)c(=O)n(C)c3n2)cc1	3%	9%
Cc1ccc(C)n1-n1c(C)nc2sc(-c3ccccc3)cc2c1=O	?	3.2µM*
CC(C)CC(c1nnnn1CC1CCCO1)N1CCN(Cc2ccc3c(c2)OCO3)CC1 (stereo unspecified)	4%	16%
C[N@+]1(CCC(=O)c2ccccc2)CC[C@H]2CC[C@H](C2)C1	-2%[11.4 µM]	3%[11.4 µM]
CCCCOC(OCCCC)[C@H](O)CSc1ccc2ccccc2c1	-3%[11.4 µM]	9%[11.4 µM]
CN1CCc2nc(N)nc(-c3nc(N)nc4c3CN(C)CC4)c2C1	4%[11.4 µM]	3%[11.4 µM]
Cc1ccc(C)c(N2CCN(S(=O)(=O)c3ccc4c(c3)OCCO4)CC2)c1	25µM*	29%
CO[C@H]1COC(=O)CCC[C@@H](C)[C@H](OC)COC(=O)[C@H]2CCCN2C(=O)C/C=C\[C@@H]1C	-9%[11.4 µM]	4%[11.4 µM]
CCc1nc(C)cn1S(=O)(=O)c1cc(Br)ccc1OC	23%	11%
C[C@@H]1O[C@@H](n2cc(F)c(=O)[nH]c2=O)[C@H](O)[C@@H]1O	/	16%
CCC(c1nnnn1Cc1ccc2c(c1)OCO2)N1CCN(c2ccccc2)CC1 (stereo unspecified)	?	16µM*
Oc1c(C(O)(c2ccccc2)c2ccc3ccccc3c2O)ccc2ccccc12	-15%[11.4 µM]	-26%[11.4 µM]
SMILES	TSHR ag	HEK293 cAMP ctrl
COC(=O)NC(c1cccc(F)c1)[C@]1(C(C)=O)CCCC1=O (stereo partly specified)	-2%[11.4 µM]	-4%[11.4 µM]
COC(=O)C1=C(C)OC(N)=C(C#N)C1c1ccccc1 (stereo unspecified)	3%	23%
CCOC(=O)c1c(C)oc2ccc(OCC(N)=O)cc12	3%	5%
CCCCNc1nc(C)nc2c1nc(-c1ccccc1)n2CC1CCCN1CC (stereo unspecified)	?	16µM*
COc1cccc(NC(=O)c2oc3ccccc3c2NC(=O)c2ccc3c(c2)OCO3)c1	/	16%
O=C(Oc1ccccc1)N1CCC2(CC1)CCN(c1ccncc1)CC2	?	7.9µM*
CCn1c(SCc2nc3ccccc3s2)nnc1-c1cccs1	9%	24%
CC(C)(C)c1ccc(OCC(=O)O)c(Cl)c1	6%[11.4 µM]	11%[11.4 µM]
Cc1ccc(Cl)cc1N1CCN(Cc2nnnn2Cc2ccco2)CC1	?	7.9µM*
Cc1nc2cnc(Oc3cccc(Cl)c3)nc2n(Cc2ccc(F)cc2)c1=O	?	4µM*
O=C(Nc1ccc(Cl)c(C(F)(F)F)c1)c1ccco1	8%[11.4 µM]	1%[11.4 µM]
CCN(CC)CC[n+]1ccc2c(C)c3[nH]c4ccccc4c3c(C)c2c1	4%[11.4 µM]	19%[11.4 µM]
COc1ccc(Cn2c(-c3ccco3)nc3oc4ccccc4c(=O)c3c2=O)cc1	-8%	10%
Cc1nc2ncnn2c(C)c1CCC(=O)NCc1ccco1	2%	1%
Cc1ccc(NC(=O)CSc2nnc(-c3ccccc3Br)o2)cc1C	20%	15%
